# Results filed as inconclusive are left out. Unmarked numbers belong to inactive results. Calls of active or inactive are those of the source. The call rests on the fitted dose curve; in most records, active means well fitted curve in the direction sought with a large enough effect; inconclusive means small, poorly fitted or top-dose-only effect, or another doubt; inactive means no such curve, though single readings can be large; an effect the other way counts as inactive or inconclusive.
# Assays:
# [1] = target: Rap guanine nucleotide exchange factor 3 (Homo sapiens) (UniProt O95398); assay: Confirmatory qHTS for antagonist of cAMP-regulated guanine nucleotide exchange factor 3 (EPAC1) (AID 1645880); further: nearly all actives have a fitted effect of over 55% in size; further: potency means the concentration at half of the fitted maximal effect
# Summary of the method: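 Nucleotide exchange uses 100 nM EPAC1, 250 nM RAP1B-BODIPY-GDP and 50 uM GDP, with compounds in a concentration-titration series. After 5 min at room temperature, fluorescence (480 nm ex/540 nm em) is read every 5 min for 30 min. Data are normalized to control ATA and DMSO.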
# [2] = target: Rap guanine nucleotide exchange factor 3 (Homo sapiens) (UniProt O95398); assay: Confirmatory qHTS for agonist of cAMP-regulated guanine nucleotide exchange factor 3 (EPAC1) (AID 1645881);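 further: EPAC1 catalysed release of BODIPY-GDP from Rap1B seen as fluorescence loss; 100% = effect of cAMP agonist control; nearly all actives have a fitted effect of over 75% in size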
# [3] = target: Rap guanine nucleotide exchange factor 4 (Homo sapiens) (UniProt Q8WZA2); assay: Confirmatory qHTS for agonist of cAMP-regulated guanine nucleotide exchange factor 4 (EPAC2) (AID 1645884);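 further: nucleotide exchange releases bodipy-GDP from Rap1 and this lowers its fluorescence; on the % scale 0 is the no-effect control and ±100 the full control effect; nearly all actives have a fitted effect of over 65% in size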
# [4] = target: Rap guanine nucleotide exchange factor 4 (Homo sapiens) (UniProt Q8WZA2); assay: Confirmatory qHTS for antagonist of cAMP-regulated guanine nucleotide exchange factor 4 (EPAC2) (AID 1645885); further: on the % scale 0 is the no-effect control and ±100 the full control effect; nearly all actives have a fitted effect of over 25% in size
# [5] = target: Rap guanine nucleotide exchange factor 3 (Homo sapiens) (UniProt O95398); assay: Counterscreen qHTS for agonist of cAMP-regulated guanine nucleotide exchange factor 3 (EPAC1) (AID 1645889); further: % of control where 0% means no effect; nearly all actives have a fitted effect of over 40% in size
# Summary of the method: (§1)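 Rap1B–BODIPY-GDP (250 nM) with 50 uM GDP; compounds pin-transferred to 9.74 nM–152 uM final (activator) or from 7.32 nM upwards (inhibitor). Fluorescence Ex/Em 480/540 nm read at 5 and 30 min, then after adding cAMP or buffer, at room temperature.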
# [6] = target: Rap guanine nucleotide exchange factor 3 (Homo sapiens) (UniProt O95398); assay: Counterscreen qHTS for antagonist of cAMP-regulated guanine nucleotide exchange factor 3 (EPAC1) (AID 1645888);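 further: fluorescence loss as bound BODIPY-GDP is released from Rap1B; % of control where 0% means no effect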
# Summary of the method: as §1
# Chain of Rap guanine nucleotide exchange factor 3 (Homo sapiens) (O95398 whole entry, looked up): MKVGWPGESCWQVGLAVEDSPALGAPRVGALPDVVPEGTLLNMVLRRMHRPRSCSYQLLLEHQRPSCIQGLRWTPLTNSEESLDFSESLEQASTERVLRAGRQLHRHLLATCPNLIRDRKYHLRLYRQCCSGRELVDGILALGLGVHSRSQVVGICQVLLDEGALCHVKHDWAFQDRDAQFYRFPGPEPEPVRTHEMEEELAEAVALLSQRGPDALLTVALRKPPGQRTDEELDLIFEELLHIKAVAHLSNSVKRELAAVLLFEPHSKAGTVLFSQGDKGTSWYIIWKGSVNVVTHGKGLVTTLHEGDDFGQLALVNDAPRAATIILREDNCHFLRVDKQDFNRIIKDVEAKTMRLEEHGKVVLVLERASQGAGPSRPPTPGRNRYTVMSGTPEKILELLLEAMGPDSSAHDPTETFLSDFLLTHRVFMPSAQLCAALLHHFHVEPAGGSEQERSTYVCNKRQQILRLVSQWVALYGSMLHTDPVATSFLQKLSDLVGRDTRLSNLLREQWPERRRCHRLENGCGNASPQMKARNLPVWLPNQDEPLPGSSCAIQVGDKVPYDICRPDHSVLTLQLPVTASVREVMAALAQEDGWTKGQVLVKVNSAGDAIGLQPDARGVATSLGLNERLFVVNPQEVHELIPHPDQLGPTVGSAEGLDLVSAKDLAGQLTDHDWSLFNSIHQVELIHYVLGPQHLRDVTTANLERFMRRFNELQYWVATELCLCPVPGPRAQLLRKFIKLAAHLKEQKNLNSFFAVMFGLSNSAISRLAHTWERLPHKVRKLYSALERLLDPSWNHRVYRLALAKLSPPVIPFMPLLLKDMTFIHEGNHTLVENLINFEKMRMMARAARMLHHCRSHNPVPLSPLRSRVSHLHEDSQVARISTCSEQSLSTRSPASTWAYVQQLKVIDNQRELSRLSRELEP
# Chain of Rap guanine nucleotide exchange factor 4 (Homo sapiens) (Q8WZA2 whole entry, looked up): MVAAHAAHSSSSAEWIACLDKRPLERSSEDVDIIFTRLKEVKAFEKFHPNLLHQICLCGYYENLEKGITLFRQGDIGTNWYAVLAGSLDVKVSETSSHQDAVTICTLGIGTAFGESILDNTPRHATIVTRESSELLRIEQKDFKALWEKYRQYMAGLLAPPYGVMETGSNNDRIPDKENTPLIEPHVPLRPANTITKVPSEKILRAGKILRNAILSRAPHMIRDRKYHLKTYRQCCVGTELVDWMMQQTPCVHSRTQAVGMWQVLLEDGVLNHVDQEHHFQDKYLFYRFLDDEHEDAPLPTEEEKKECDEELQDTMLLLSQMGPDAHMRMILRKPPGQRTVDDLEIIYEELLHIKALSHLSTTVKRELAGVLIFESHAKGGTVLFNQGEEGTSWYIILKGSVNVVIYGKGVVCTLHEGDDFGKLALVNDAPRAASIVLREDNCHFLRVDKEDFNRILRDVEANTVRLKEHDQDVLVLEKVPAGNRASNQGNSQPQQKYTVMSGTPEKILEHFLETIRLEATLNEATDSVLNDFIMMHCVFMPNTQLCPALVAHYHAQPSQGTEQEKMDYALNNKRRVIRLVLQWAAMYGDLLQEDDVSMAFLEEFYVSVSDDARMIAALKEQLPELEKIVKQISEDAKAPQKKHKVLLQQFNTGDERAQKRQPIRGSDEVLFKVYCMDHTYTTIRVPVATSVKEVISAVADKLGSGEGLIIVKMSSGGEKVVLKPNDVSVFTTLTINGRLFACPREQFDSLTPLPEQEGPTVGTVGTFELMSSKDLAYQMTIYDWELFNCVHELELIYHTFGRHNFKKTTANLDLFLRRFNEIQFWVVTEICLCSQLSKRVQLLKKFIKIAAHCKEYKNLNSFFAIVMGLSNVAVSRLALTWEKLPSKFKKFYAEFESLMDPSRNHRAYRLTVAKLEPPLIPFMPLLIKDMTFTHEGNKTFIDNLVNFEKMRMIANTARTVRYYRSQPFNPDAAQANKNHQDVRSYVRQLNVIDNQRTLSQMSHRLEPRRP
SMILES,Potency [1],Potency [2],activation [3],"activity change, negative = inhibition [4]",activation [5],"activity change, negative = inhibition [6]",Potency [3],outcome [6]
Cc1ccc(C)c(Cn2c(C(=O)O)c(C=O)c3ccccc32)c1,inactive,inactive,"10% [at 17.1 µM, percent relative to cAMP agonist control]",3.6% [at 12.7 µM],9.64% [at 30.8 µM],,,
O=c1nc(/C=C/c2ccc(Cl)cc2Cl)cc(C(F)(F)F)[nH]1,44.7 µM (active),inactive,"-2.31% [at 17.1 µM, percent relative to cAMP agonist control]",-10% [at 12.7 µM],4.81% [at 30.8 µM],,,
O=c1oc2ccccc2c(O)c1C(c1ccc([N+](=O)[O-])cc1)c1c(O)c2ccccc2oc1=O,15.8 µM (active),inactive,"0% [at 17.1 µM, percent relative to cAMP agonist control]",,,-13.4% [at 30.8 µM],,
Cc1ccc(-n2c(O)c(/C=C/C=Nc3ccccc3)c(=O)[nH]c2=O)cc1,inactive,inactive,,,,,inactive,inactive

# Reference: PubChem BioAssay (NCATS)
